Laboratory results taken from PubChem BioAssay (NCATS).
Results filed as inconclusive are left out. Activity calls are given as the source filed them. Unless noted, calls follow the shape of the dose curve; as a rule, active = well fitted curve in the direction sought with a large enough effect; inconclusive = small, poorly fitted or top-dose-only effect, or another doubt; inactive = no such curve, though single readings can be large; an effect the other way counts as inactive or inconclusive.

Tests used:
[1] = target: DNA repair nuclease/redox regulator APEX1 (Homo sapiens) (UniProt P27695); assay: qHTS Validation Assay for Inhibitors of the Human Apurinic/apyrimidinic Endonuclease 1 (APE1) (AID 1705;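 also: TAMRA fluorescence gain over two minutes as APE1 cuts a quenched THF abasic duplex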); details: purified APE1 endonuclease activity, fluorescence, titration; series mostly up to 57.1 µM
Chain of DNA repair nuclease/redox regulator APEX1 (Homo sapiens) (P27695 whole entry, looked up): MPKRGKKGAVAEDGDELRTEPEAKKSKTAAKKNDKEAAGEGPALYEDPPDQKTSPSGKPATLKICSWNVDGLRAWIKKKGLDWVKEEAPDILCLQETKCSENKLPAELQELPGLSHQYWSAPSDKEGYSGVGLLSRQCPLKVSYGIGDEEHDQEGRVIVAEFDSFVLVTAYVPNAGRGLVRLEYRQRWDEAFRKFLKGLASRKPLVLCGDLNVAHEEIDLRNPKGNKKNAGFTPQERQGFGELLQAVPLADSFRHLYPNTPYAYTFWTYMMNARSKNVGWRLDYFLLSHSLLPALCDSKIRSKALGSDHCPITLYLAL
Summary of the method: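 Endonuclease activity of human APE1 is followed as dequenching when the enzyme incises a tetrahydrofuran abasic site in a short duplex labelled 5'-TAMRA/3'-BHQ-2 (50 nM final), after 15 min enzyme–compound preincubation at room temperature.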

[2] = Counterscreen for APE1 Inhibitors: Fluorescent Dye Displacement Validation Assay (AID 1707); details: fluorescent dye displacement from DNA; series mostly up to 57.1 µM
Summary of the method: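 Thiazole Orange (250 nM) bound to 50 nM TAMRA-labelled dsDNA with tetrahydrofuran abasic site; displacement by DNA-binding compounds lowers fluorescence. Buffer 50 mM Tris-HCl pH 7.5, 50 mM NaCl, 2 mM MgCl2, 0.01% Tween-20; endpoint read at 480/540 nm.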

[3] = qHTS for differential inhibitors of proliferation of Plasmodium falciparum line 7G8 (AID 1815); details: Plasmodium falciparum 7G8 proliferation inhibition; series mostly up to 28.7 µM;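 also: potency is read from the fitted curve at half-maximal effect; parasite growth measured after three days of incubation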
[4] = qHTS for differential inhibitors of proliferation of Plasmodium falciparum line 3D7 (AID 1876); also: potency is read from the fitted curve at half-maximal effect; details: P. falciparum 3D7 proliferation inhibition; series mostly up to 28.7 µM
[5] = qHTS for differential inhibitors of proliferation of Plasmodium falciparum line D10 (AID 1877); details: series mostly up to 28.7 µM;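 also: parasites grown with compound for 72 h before DNA staining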; also: potency is read from the fitted curve at half-maximal effect
[6] = qHTS for differential inhibitors of proliferation of Plasmodium falciparum line Dd2 (AID 1882); details: Potency: Plasmodium falciparum Dd2 proliferation inhibition; series mostly up to 28.7 µM; also: potency is read from the fitted curve at half-maximal effect; nearly all actives have a fitted effect of over 65% in size
Summary of the method: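 Dd2-infected erythrocytes (0.3% parasitemia, 2.5% hematocrit final) incubated with compound 72 h at 37 C, 5% CO2; lysed with saponin/Triton buffer containing SYBR Green I, incubated overnight in the dark, then read by fluorescence (485/535 nm). Normalized to 0.29 uM artemisinin and DMSO.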

[7] = qHTS for differential inhibitors of proliferation of Plasmodium falciparum line W2 (AID 1883); details: Potency: Plasmodium falciparum W2 proliferation inhibition; series mostly up to 28.7 µM;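 also: potency is read from the fitted curve at half-maximal effect; parasites grown with compound for 72 h before lysis and staining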
[8] = qHTS for differential inhibitors of proliferation of Plasmodium falciparum line HB3 (AID 1886); details: Potency: Plasmodium falciparum HB3 proliferation inhibition; series mostly up to 28.7 µM;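 also: parasites grown with compound for 72 h before SYBR Green readout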; also: potency is read from the fitted curve at half-maximal effect
[9] = target: Ferritin light chain (Equus caballus) (UniProt P02791); assay: qHTS Validation Assay for Identification of Novel General Anesthetics (AID 2323); details: horse apoferritin, anesthetic-site fluorescent probe displacement; series mostly up to 76.9 µM
Chain of Ferritin light chain (Equus caballus) (P02791 2-175 limits assumed): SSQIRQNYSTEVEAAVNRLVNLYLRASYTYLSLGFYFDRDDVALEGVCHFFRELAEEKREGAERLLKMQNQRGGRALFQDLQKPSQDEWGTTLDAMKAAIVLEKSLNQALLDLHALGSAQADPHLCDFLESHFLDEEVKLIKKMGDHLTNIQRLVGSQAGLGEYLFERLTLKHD
Summary of the method: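 Apoferritin from horse spleen (10 uM) was mixed with 1-aminoanthracene at 50% saturation in PBS, then compounds were added. After 10 min at room temperature, fluorescence was read (ex 380 nm, em 535 nm) and normalized to free-probe and complex controls.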

[10] = target: ATP-dependent DNA helicase Q1 (Homo sapiens) (UniProt P46063); assay: qHTS Validation Assay for Inhibitors of RecQ-Like Dna Helicase 1 (RECQ1) (AID 2353); details: recombinant RECQ1 helicase DNA unwinding assay; series mostly up to 25.6 µM
Chain of ATP-dependent DNA helicase Q1 (Homo sapiens) (P46063 whole entry, looked up): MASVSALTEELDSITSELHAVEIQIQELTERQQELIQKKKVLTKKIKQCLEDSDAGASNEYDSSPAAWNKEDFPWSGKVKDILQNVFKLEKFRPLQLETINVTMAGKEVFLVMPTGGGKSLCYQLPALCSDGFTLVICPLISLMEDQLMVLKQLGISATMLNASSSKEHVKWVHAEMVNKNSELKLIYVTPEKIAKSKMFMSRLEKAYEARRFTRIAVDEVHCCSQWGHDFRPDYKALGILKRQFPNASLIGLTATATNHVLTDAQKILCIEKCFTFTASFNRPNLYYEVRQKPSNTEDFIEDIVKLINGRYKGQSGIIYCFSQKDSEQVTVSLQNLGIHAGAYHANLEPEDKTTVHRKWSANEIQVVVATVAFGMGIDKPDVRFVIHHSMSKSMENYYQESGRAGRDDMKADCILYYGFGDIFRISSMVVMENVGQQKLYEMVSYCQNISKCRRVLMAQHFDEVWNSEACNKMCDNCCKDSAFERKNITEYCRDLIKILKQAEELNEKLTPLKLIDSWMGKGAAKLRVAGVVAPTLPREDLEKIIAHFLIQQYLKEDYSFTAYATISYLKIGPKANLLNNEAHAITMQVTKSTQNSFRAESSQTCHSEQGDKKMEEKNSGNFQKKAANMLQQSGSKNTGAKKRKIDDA
Summary of the method: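 50 nM RECQ1T1 preincubated 15 min with compound in Tris pH 8.0 buffer with MgCl2, DTT, Tween-20 and 2.5 ug/ml poly(dI-dC); started with 200 nM TAMRA/BHQ-2 forked duplex and 2 mM ATP. Unwinding read as fluorescence (525/598 nm), two reads 2 h apart.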

[11] = target: RecQ-like DNA helicase BLM (Homo sapiens) (UniProt P54132); assay: qHTS Validation Assay for Inhibitors of Bloom's syndrome helicase (BLM) (AID 2364); details: BLM helicase DNA unwinding, fluorescence, in vitro; series mostly up to 57.1 µM
Chain of RecQ-like DNA helicase BLM (Homo sapiens) (P54132 whole entry, looked up): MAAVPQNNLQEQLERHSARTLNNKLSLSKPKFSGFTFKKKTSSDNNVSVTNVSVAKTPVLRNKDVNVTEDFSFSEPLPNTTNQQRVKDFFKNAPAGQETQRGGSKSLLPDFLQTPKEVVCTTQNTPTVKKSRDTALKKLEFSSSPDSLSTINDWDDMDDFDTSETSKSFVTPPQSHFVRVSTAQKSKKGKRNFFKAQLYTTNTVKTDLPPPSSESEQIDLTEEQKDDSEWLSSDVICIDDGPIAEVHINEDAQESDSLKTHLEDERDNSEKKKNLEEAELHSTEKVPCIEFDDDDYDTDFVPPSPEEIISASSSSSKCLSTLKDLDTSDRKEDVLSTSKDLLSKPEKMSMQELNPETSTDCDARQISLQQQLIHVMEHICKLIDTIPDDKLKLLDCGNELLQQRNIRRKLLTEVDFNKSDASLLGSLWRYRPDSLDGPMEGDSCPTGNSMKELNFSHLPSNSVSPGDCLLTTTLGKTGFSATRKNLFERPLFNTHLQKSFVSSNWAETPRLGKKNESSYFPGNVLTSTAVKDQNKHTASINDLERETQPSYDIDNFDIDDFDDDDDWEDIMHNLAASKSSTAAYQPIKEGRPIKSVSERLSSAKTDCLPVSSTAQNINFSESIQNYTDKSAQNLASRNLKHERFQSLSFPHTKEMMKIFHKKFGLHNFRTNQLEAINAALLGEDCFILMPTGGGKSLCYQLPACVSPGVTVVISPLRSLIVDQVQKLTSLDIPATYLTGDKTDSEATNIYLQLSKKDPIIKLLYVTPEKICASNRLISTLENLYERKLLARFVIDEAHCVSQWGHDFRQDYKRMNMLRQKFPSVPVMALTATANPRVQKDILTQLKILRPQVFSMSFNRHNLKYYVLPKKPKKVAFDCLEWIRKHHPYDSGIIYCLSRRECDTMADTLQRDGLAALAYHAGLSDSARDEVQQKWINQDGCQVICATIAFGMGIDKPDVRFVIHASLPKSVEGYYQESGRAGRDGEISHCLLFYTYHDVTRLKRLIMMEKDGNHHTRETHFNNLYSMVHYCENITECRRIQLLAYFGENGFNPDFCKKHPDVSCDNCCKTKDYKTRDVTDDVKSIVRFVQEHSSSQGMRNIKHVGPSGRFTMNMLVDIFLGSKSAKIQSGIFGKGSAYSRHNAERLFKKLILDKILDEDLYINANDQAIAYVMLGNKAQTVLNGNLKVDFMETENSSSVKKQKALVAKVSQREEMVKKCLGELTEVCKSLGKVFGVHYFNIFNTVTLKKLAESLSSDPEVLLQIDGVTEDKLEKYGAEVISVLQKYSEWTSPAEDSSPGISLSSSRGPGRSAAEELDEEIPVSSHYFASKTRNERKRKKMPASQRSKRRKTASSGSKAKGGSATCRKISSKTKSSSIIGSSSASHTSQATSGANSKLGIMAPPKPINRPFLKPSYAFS
Summary of the method: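 BLM 50 nM in 25 mM Tris-HCl pH 8.0, 5 mM NaCl, 2 mM MgCl2, 1 mM DTT, 0.01% Tween-20, 2.5 ug/ml poly(dI-dC); 15 min cpd preinc, RT. Start: 200 nM forked DNA + 2 mM ATP (final). TAMRA read, 2 reads 2 h apart.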

[12] = Cytometric Cell-Based qHTS for Inhibitors of the mTORC1 Signaling Pathway in MEF (Tsc2-/-, p53-/-) Cells (AID 2660); details: mTORC1 pathway cytometry; series mostly up to 38.3 µM;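 also: percent of cells above a phospho-rpS6 to PI ratio cutoff in each well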
Summary of the method: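 Tsc2-/-, p53-/- MEFs (empty vector) exposed to compound 24 h at 37 C, fixed, stained with Alexa-488 anti-phospho-rpS6 Ser235/236 and propidium iodide. Acumen laser scanning; phospho-S6/PI ratio thresholded against 7.5 nM rapamycin, reported as % positive cells.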

[13] = High Content Imaging Cell-Based qHTS for Inhibitors of the mTORC1 Signaling Pathway in MEF Cells (AID 2667); details: series mostly up to 38.3 µM; also: potency is read from the fitted curve at half-maximal effect
Summary of the method: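 MEF (Tsc2-/-, p53-/-, WT Tsc2 re-expressed); cpd 24 h, 37 °C; PFA fix; Alexa-488 anti-p-rpS6 Ser235/236, PI, Hoechst; IN Cell imaging; Hoechst/Alexa-488 intensity ratio; % active cells, thresholds set from rapamycin and DMSO wells.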

[14] = Validation screen for small molecules that induce DNA re-replication in MCF 10A normal breast cells (AID 463097); details: MCF 10A cells, DNA re-replication phenotype imaging; series mostly up to 46.1 µM; also: nearly all actives have a fitted effect of over 60% in size; also: potency is read from the fitted curve at half-maximal effect
Summary of the method: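 DNA re-replication was detected as a rise in nuclei with elevated Hoechst fluorescence after a 48 hr compound exposure of MCF 10A cells at 37 C.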

[15] = target: Endonuclease 4 (Escherichia coli (strain K12)) (UniProt P0A6C1); assay: Counterscreen for APE1 Inhibitors: qHTS Validation Assay for Inhibitors of Endonuclease IV (AID 1708); details: E. coli endonuclease IV, DNA cleavage fluorescence; series mostly up to 57.1 µM
Summary of the method: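 Concentration-response counterscreen run identically to the APE1 assay: 15 min room-temperature preincubation of 2 nM enzyme with compound, reaction started with 50 nM quenched abasic DNA, progress taken from kinetic fluorescence.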

[16] = qHTS for differential inhibitors of proliferation of Plasmodium falciparum line GB4 (AID 1816); details: Potency: Plasmodium falciparum GB4 proliferation inhibition; series mostly up to 28.7 µM;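 also: potency is read from the fitted curve at half-maximal effect; parasite growth measured after 72 h incubation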
[17] = qHTS Assay for Modulators of Human Peripheral Myelin Protein 22 (PMP22) Expression/Activity (AID 1967; active = well fitted curve in the direction sought with a large enough effect in the signal ratio; the % refers to the signal ratio); details: Cell-based PMP22 reporter, dual-color luciferase ratio, mouse Pmp22 promoter in mouse Schwann cells; series mostly up to 115 µM
Summary of the method: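 Quantitative HTS in a mouse Schwann cell line expressing dual click beetle luciferases: Pmp22 promoter (green) and control EF-alpha promoter (red). After 24h treatment, corrected green/red signal ratio gave %Activity relative to untreated cells.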

[18] = Cytometry Cell-Based qHTS for Inhibitors of the mTORC1 Signaling Pathway in MEF cells (AID 2668); details: mTORC1 pathway readout; series mostly up to 38.3 µM;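 also: Tsc2-/- p53-/- mouse embryonic fibroblasts stably re-expressing wild-type Tsc2; percent cells positive for phospho-rpS6 Ser235/236 relative to propidium iodide stain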
Summary of the method: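 Pathway inhibition in WT Tsc2-rescued Tsc2-/-, p53-/- MEFs is measured as the Alexa-488 phospho-rpS6 to propidium iodide intensity ratio after 24 hrs of compound at 37 degree Celsius. PI-stained cell number gives viability.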

[19] = High Content Imaging Cell-Based qHTS for Inhibitors of the mTORC1 Signaling Pathway in MEF (Tsc2-/-, p53-/-) Cells (AID 2666); details: series mostly up to 38.3 µM;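 also: percent of cells scored positive for phospho-rpS6 Ser235/236 immunostaining by imaging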
Summary of the method: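 Read-out: % positive cells per well, with thresholds from highest- and lowest-signal wells, based on phospho-rpS6 (Ser235/236) intensity normalized to Hoechst nuclear stain. Cells: Tsc2-/-, p53-/- MEFs carrying empty vector; compound 24 hrs, 37 degree Celsius.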

Measured: Potency

CN(C)CCOC(c1ccccc1)c1ccccc1
active: [3] 3.98 µM | [6] 3.98 µM | [7] 1 µM
not listed: [15] | [16] | [17] | [18] | [19]
inactive: all other assays above

CC12CC3CC(C)(C1)CC(N)(C3)C2
inactive: [1] | [15] | [5] | [9] | [10] | [12] | [13] | [14]
active: [3] 11.2 µM | [16] 0.891 µM | [6] 5.62 µM | [7] 2.24 µM

CN1C2CCC1CC(OC(=O)C(CO)c1ccccc1)C2 (stereo unspecified)
not listed: [3] | [6] | [7] | [11] | [15] | [16] | [19]
inactive: all other assays above

CCCNCC(O)COc1ccccc1C(=O)CCc1ccccc1 (stereo unspecified)
active: [16] 0.355 µM | [4] 0.891 µM | [5] 2.24 µM | [6] 1 µM | [7] 0.316 µM | [8] 1 µM | [13] 16.5 µM
inactive: [1] | [2] | [9] | [10] | [11] | [12] | [14]

O=c1[nH]cc(F)c(=O)[nH]1
inactive: [1] | [2] | [9] | [10] | [11] | [12] | [19] | [13] | [14]

CC#C[C@]1(O)CC[C@H]2[C@@H]3CCC4=CC(=O)CCC4=C3[C@@H](c3ccc(N(C)C)cc3)C[C@@]21C
active: [13] 11.7 µM
inactive: [12] | [19]

OCCN(CCO)c1nc(N2CCCCC2)c2nc(N(CCO)CCO)nc(N3CCCCC3)c2n1
active: [3] 2 µM | [16] 2.82 µM | [4] 3.98 µM | [5] 7.94 µM | [6] 6.31 µM | [7] 2.82 µM | [8] 3.55 µM | [14] 12.6 µM
inactive: [15] | [10] | [12] | [13] | [18]

COc1ccccc1N1CCN(CC(O)COc2cccc3ccccc23)CC1 (stereo unspecified)
active: [3] 11.2 µM | [16] 14.1 µM | [7] 10 µM | [8] 12.6 µM
inactive: [1] | [9] | [10] | [11] | [19]

Cc1cc(C(C)(C)C)cc(C)c1CC1=NCCN1
inactive: [1] | [2] | [10] | [12] | [13] | [18] | [14]

CCN1CCCC1CNC(=O)c1cc(S(=O)(=O)CC)c(N)cc1OC (stereo unspecified)
inactive: [12] | [13] | [18]

O=C(c1ccc(OCCN2CCCCC2)cc1)c1c(-c2ccc(O)cc2)sc2cc(O)ccc12
inactive: [1] | [10] | [19]
active: [3] 4.47 µM | [16] 2 µM | [4] 2.82 µM | [5] 3.16 µM | [7] 3.16 µM | [8] 3.16 µM | [14] 11.2 µM

CC(COc1ccccc1)N(CCCl)Cc1ccccc1 (stereo unspecified)
inactive: [1] | [2] | [9] | [10] | [11] | [12] | [19] | [13] | [18] | [14]

O=c1c(O)c(-c2ccc(O)c(O)c2)oc2cc(O)cc(O)c12
inactive: [15] | [9] | [12] | [13] | [18] | [14]

CN(C)C(=O)C(CCN1CCC(O)(c2ccc(Cl)cc2)CC1)(c1ccccc1)c1ccccc1
inactive: [1] | [2] | [10]

COc1cc2nc(N(C)CCCNC(=O)C3CCCO3)nc(N)c2cc1OC (stereo unspecified)
inactive: [12] | [19] | [13] | [18]

O=C1Cc2cc(CCN3CCN(c4nsc5ccccc45)CC3)c(Cl)cc2N1
inactive: [13] | [18]
